The list is not random: actives were taken first. Their share in the collection is about 2.3%.
Abeta rescue – restores growth of yeast expressing A-beta42 peptide; Potency, µM (highest dose often 46.1 µM), actives largely listed as activators; yeast expressing A-beta42, growth rescue, OD600, 48 h; response scale: 0% DMSO, 100% iron-clioquinol control; AID 1347071; 0.063% of 410,000 active; note: nearly all actives have a fitted effect of over 55% in size
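Yeast growth medium received pinned compounds, then yeast cells expressing toxic A-beta were added; plates incubated at 30 C for 48 hr. Growth read as absorbance at 600 nm, normalized to DMSO and equimolar FeCl3 plus clioquinol controls.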
TDP43 rescue – inhibitors of TDP-43 toxicity in yeast | 1.8% of 410,000 active | AID 652104 | Potency, µM (series often up to 46.1 µM), inactives show top-dose growth rescue (activation), hits mostly activators | TDP-43 expressing yeast growth rescue, BacTiter-Glo, 24 h; note: % of control where 0% means no effect; nearly all actives have a fitted effect of over 50% in size
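Galactose-induced TDP-43 yeast, OD600=0.02, compound pinned; 24 hr, 30 deg C; BacTiter-Glo luminescence for growth. Inhibitors of TDP-43 toxicity read as activators.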
BCR signal inh – blocks chronic active B-cell receptor signaling. ABC-DLBCL IkBa-CBG/CBR reporter, luminescence ratio, 4 h. Potency, µM (highest dose often 46.1 µM), without a hit: at the top dose activity change, negative = inhibition, actives largely listed as inhibitors. 0.05% of 340,000 active; active = well fitted inhibition curve with a large enough effect in the signal ratio, with a control signal flat, not every such curve was filed as active; inconclusive = small, poorly fitted or top-dose-only effect, or effect the other way, or a change in a side signal; the % refers to the signal ratio;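 note: plate controls were basal doxycycline-induced cells for no effect and cells given 10 µM MG132 for full effect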
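TMD8 ABC-DLBCL cells carrying doxycycline-inducible green luciferase fused to IkappaBalpha plus unfused red luciferase were exposed to compounds (up to 46 uM) for 4 hrs at 37C. Activity came from the overlap-corrected green/red luminescence ratio.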
FUS suppressor – suppressors of FUS proteinopathy in yeast. S. cerevisiae FUS-expressing, growth rescue, OD600, 24 h. Potency, µM (top dose mostly 76.6 µM), hits mostly activators. 0.24% of 390,000 active. AID 1347120;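 note: plate controls were DMSO vehicle for no effect and reference control for full effect; nearly all actives have a fitted effect of over 55% in size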
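Yeast FUS proteinopathy model; galactose-induced FUS (2%), starting OD 0.005. Cpds in dilution series, 24hr, 30C, 99% humidity. Abs 600 nm growth. Pos ctrl CP55940 (top 92uM final); neg ctrl DMSO.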
aSyn yeast inh – rescues yeast growth from alpha-synuclein toxicity | Yeast expressing alpha-synuclein, growth rescue, BacTiter-Glo, 24 h | Potency, µM (highest dose often 46.1 µM), for inactives: top-dose growth rescue (activation), hits mostly activators | 0.14% of 370,000 active; note: % of control where 0% means no effect; nearly all actives have a fitted effect of over 65% in size
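Rescue of yeast growth: cells expressing toxic alpha-synuclein, induced in galactose at OD600 0.02, incubated with compound 24 h at 30 C. ATP luminescence quantified growth; inhibitors of toxicity appear as activators.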
uPA surface inh – inhibitors of cell surface uPA generation | cell surface uPA generation assay, qHTS | Potency, µM (titrated, usually from 38.3 µM), inactives show at the top dose activity change, negative = inhibition, usual class: inhibitors | AID 540303 | 0.31% of 330,000 active; active = well fitted inhibition curve with a large enough effect; inconclusive = small, poorly fitted or top-dose-only effect; inactive = no such curve, though single readings can be large or run the other way; tested in mouse RAW 264.7 cells; note: % is set by controls: 0 for no effect and ±100 for the full control effect; nearly all actives have a fitted effect of over 55% in size
An asterisk follows results filed as active; i = inactive; ? = inconclusive; nt = no result shown. Unless noted, calls come from the whole dose curve; as a rule, active = well fitted curve in the direction sought with a large enough effect; inconclusive = small, poorly fitted or top-dose-only effect, or another doubt; inactive = no such curve, though single readings can be large; an effect the other way counts as inactive or inconclusive. Potency is the fitted concentration of half-maximal effect.

SMILES | Abeta rescue | TDP43 rescue | BCR signal inh | FUS suppressor | aSyn yeast inh | uPA surface inh
Cc1nc([N+](=O)[O-])c(Br)n1Cc1ccccc1 | i | 20% | ? | i | -15% | 10µM*
Cc1cccc(NC(=O)/C(=C\c2ccc([N+](=O)[O-])o2)NC(=O)c2ccc(Cl)cc2)c1 | i | 16% | ? | i | 4% | -2%
Cc1c(C(=O)NCCc2ccc(Cl)cc2)sc2nc3n(c(=O)c12)CCCC3 | i | 18µM* | nt | ? | nt | nt
COC(=O)C(=O)/C=C(\O)c1ccc(C)cc1 | i | -59% | 8% | i | 11% | 2%
CC1(C(=O)NCc2ccccc2)Cc2c(-c3ccc4c(c3)OCO4)ccnc2O1 (stereo unspecified) | i | 18µM* | nt | i | 23% | nt
CC(=O)N1N=C(c2ccccc2)CC1c1ccc(F)cc1 (stereo unspecified) | i | -22% | 0% | i | 8% | 13%
CCOCCCNCc1ccc(OC)cc1 | i | -8% | ? | i | -9% | nt
Cc1ccc(/C(N)=N/OC(=O)c2ccco2)cc1 | i | ? | ? | i | -18% | -2%
CCCCN(CC)C(=O)c1cc2c(=O)n3cccc(C)c3nc2s1 | i | 35µM* | 1% | i | -2% | -2%
O=C(OCC(=O)N1CCCc2ccccc21)c1ccccc1[N+](=O)[O-] | i | 35µM* | 11% | nt | 6% | 5%
Cc1ccc(NS(=O)(=O)c2ccc(Cl)s2)nc1 | i | 3% | -3% | i | 2% | 0%
CC(NC(=O)CCCCCCN1C(=O)c2ccccc2C1=O)c1ccc2c(c1)CCCC2 (stereo unspecified) | i | 35µM* | 9% | nt | -16% | -4%
COc1cc(OC)cc(C(=O)Nc2ccc(Nc3ccccc3)cc2)c1 | i | -18% | ? | 25µM* | 9% | -13%
CCOC(=O)C1CCN(S(=O)(=O)c2ccc(C)c(C(=O)NC3CCCCC3)c2)CC1 | i | 8% | 1% | nt | 5% | 0%
Cc1cc(N2CCN(c3ccc(C(F)(F)F)cc3[N+](=O)[O-])CC2)c2ccccc2n1 | i | -3% | ? | i | -8% | 14µM*
O=[N+]([O-])c1ccc(/C=[N+](\[O-])CCO)o1 | i | 11µM* | 12% | i | 22% | -11%
COCCNC(=S)N/N=C(\C)c1cccc(C(F)(F)F)c1 | 11µM* | -18% | ? | i | -12% | -3%
CC(C)NC(=O)c1ccc2c3n(nc2c1)-c1ccccc1CO3 | i | -2% | 3% | i | -25% | 0.79µM*
C=C1C2(C(=O)Nc3nccs3)CCC(C2)C1(C)C (stereo unspecified) | ? | 13µM* | 2% | i | 0% | 2%
Cc1c(C(=O)N2CCCCCC2)c(S(=O)(=O)NCc2ccc(Br)cc2)c(C)n1C | i | 10% | nt | i | nt | nt
COC(=O)c1ccc(NCc2cc(O)ccc2O)cc1O | i | 25% | nt | nt | 0% | -1%
COC(=O)C1=C(C)NC(=O)/C1=C\c1cc(C)n(-c2cc(C)cc(C)c2)c1C | i | -32% | -10% | ? | -21% | 1%
Cc1cccc(N(CC(=O)Nc2ccc(F)cc2)S(C)(=O)=O)c1 | i | -1% | ? | i | 10% | 2%
COCCCNC(=O)c1[nH]c2ccccc2c1Sc1ccc(C)cc1 | i | 23% | nt | i | nt | nt
COc1cc(C(=O)NCC(=O)N2CCN(S(=O)(=O)c3cc(C)ccc3C)CC2)cc(OC)c1OC | i | 14% | ? | i | 5% | 2.2µM*
SMILES | Abeta rescue | TDP43 rescue | BCR signal inh | FUS suppressor | aSyn yeast inh | uPA surface inh
COc1cccc(C(C)NC(=S)NCc2ccc(Cl)cc2)c1 (stereo unspecified) | i | 10% | -3% | i | -1% | nt
Cc1ccc(S(=O)(=O)c2nnn3c2nc(NCc2cccs2)c2sccc23)cc1 | i | 8% | nt | i | nt | nt
CCOC(=O)c1c(CN2CCN(C)CC2)oc2ccc(O)cc12 | i | 7% | ? | i | 9% | 0%
Cc1nc(Sc2nnnn2-c2ccccc2)c(C#N)c(C)c1C | i | 18µM* | 5% | i | 0% | -10%
O=C1C(=O)c2c(ccc3ccccc23)-c2ccccc21 | i | 2µM* | nt | i | -27% | -11%
Cc1ccc(S(=O)(=O)N2C[C@@H]3[C@H]4CC[C@H](C4)[C@@H]3[C@@H](C)[C@@H]2c2cn(Cc3ccccc3)c3ncccc23)cc1 | i | -13% | 12% | ? | 11% | ?
CCOC(=O)N1CCN(C(=S)NC(=O)C2CCCC2)CC1 | i | -11% | 10% | i | -4% | 9%
c1ccc(-c2cc(CSc3nc4ccccc4[nH]3)on2)cc1 | i | 20µM* | ? | i | 3% | -9%
c1ccc2c(c1)CCN(c1ncnc3nc[nH]c13)C2 | i | -16% | -15% | i | 1% | -7%
COc1ccc(S(=O)(=O)NCCc2csc(-c3ccc(F)cc3)n2)cc1F | i | 18µM* | nt | i | nt | nt
CC(C)c1ccc(NC(=O)C2Cc3c(-c4ccco4)ccnc3O2)cc1 (stereo unspecified) | i | 35µM* | nt | i | ? | nt
O=C(N/N=C/c1ccc([N+](=O)[O-])cc1)c1cccc(N2CCCC2=O)c1 | i | -1% | -13% | nt | 4% | 4%
Cc1ccc(C(=O)Nc2nc(-c3ccccn3)cs2)cc1S(=O)(=O)N1CCOCC1 | i | ? | ? | i | 13µM* | ?
COc1ccc2cc(-c3ccsc3)ncc2c1 | i | ? | ? | i | -16% | 8.9µM*
CCOC(=O)[C@]12CCCC=C1N(Cc1ccccc1)C(=O)[C@H](CC(=O)NCC13CC4CC(CC(C4)C1)C3)C2 | i | -5% | nt | 13µM* | 6% | nt
Cc1ccc(S(=O)(=O)N2C[C@H]3[C@H]4C(=O)N(Cc5ccccc5)C(=O)[C@H]4CC(=O)[C@H]3[C@@H]2c2ccccc2F)cc1 | i | 23% | nt | 18µM* | 2% | nt
COCCNc1nc(-c2cc(-c3ccccc3)on2)cc(C(C)C)n1 | i | 16µM* | ? | i | -12% | 20%
O=C(O)CSc1nc2ccccc2nc1N1CCCCC1 | i | 20µM* | nt | i | nt | nt
Cc1ccc(-c2cc(C(=O)N/N=C/c3c[nH]c4ccccc34)n[nH]2)o1 | i | -1% | ? | i | -7% | ?
COC(=O)[C@@H](NCc1ccc(OC)c(B(O)O)c1)C(C)C | i | 18% | nt | i | -7% | 5%
Cc1ccc(C(=O)COC(=O)c2ccccc2N2C(=O)C3C4CCC(C4)C3C2=O)cc1C (stereo unspecified) | i | -16% | -5% | i | 0% | nt
COc1ccc2ccccc2c1C(=O)/C=C\c1ccoc1 | i | 11µM* | -14% | i | ? | -7%
Cc1cccc(NC(=O)c2cccc3c2C(=O)c2ccccc2-3)c1 | i | 8% | ? | nt | 3% | -5%
